# In article PMC11006913:
# Numbering of substitutions follows the chain as printed.
# Legend:
# Assay in all cases: PBM; 200 nM protein, PBS
# Conditions in all cases: dsDNA, one strand shown
# [1] = target: NKX2-5 (Homo sapiens, UniProt P52952 125-210, R139K)
# [2] = target: T1, SIX6 (Homo sapiens, UniProt O95475 114-200, L167I)
# T1 sequence: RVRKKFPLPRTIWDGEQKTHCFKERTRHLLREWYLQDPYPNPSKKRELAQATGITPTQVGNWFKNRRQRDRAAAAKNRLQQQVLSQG
# [3] = target: T2, SIX6 (Homo sapiens, UniProt O95475 114-200, L143V)
# T2 sequence: T1 sequence with L30V, I54L
# [4] = target: T3, SIX6 (Homo sapiens, UniProt O95475 114-200, H141N)
# T3 sequence: T1 sequence with H28N, I54L
# [5] = target: T4, SIX6 (Homo sapiens, UniProt O95475 114-200, T165P)
# T4 sequence: T1 sequence with T52P, I54L
# [6] = target: T5, SIX6 (Homo sapiens, UniProt O95475 114-200, L167M)
# T5 sequence: T1 sequence with I54M
# [7] = target: T6, SIX6 (Homo sapiens, UniProt O95475 114-200, L143M)
# T6 sequence: T1 sequence with L30M, I54L
# [8] = target: T7, SIX6 (Homo sapiens, UniProt O95475 114-200, L143I)
# T7 sequence: T1 sequence with L30I, I54L
# [9] = target: T8, SIX6 (Homo sapiens, UniProt O95475 114-200, T165G)
# T8 sequence: T1 sequence with T52G, I54L
# [10] = target: HOXA2 (Homo sapiens, UniProt O43364 129-215, R185T)
# [11] = target: T9, SIX6 (Homo sapiens, UniProt O95475 114-200, T139Q)
# T9 sequence: T1 sequence with T26Q, I54L
# [12] = target: T10, SIX6 (Homo sapiens, UniProt O95475 114-200, T165A)
# T10 sequence: T1 sequence with T52A, I54L
# [13] = target: HOXA2 (Homo sapiens, UniProt O43364 129-215, R185K)
# [14] = target: T11, SIX6 (Homo sapiens, UniProt O95475 114-200, L167V)
# T11 sequence: T1 sequence with I54V
# [15] = target: T12, SIX6 (Homo sapiens, UniProt O95475 114-200)
# T12 sequence: T1 sequence with I54L
# [16] = target: T13, SIX6 (Homo sapiens, UniProt O95475 114-200, T165I)
# T13 sequence: T1 sequence with T52I, I54L
# [17] = target: HOXA2 (Homo sapiens, UniProt O43364 129-215, Y150S)
# [18] = target: HOXA2 (Homo sapiens, UniProt O43364 129-215)
# [19] = target: NKX2-5 (Homo sapiens, UniProt P52952 125-210)
# [20] = target: T14, NKX2-4 (Homo sapiens, UniProt Q9H2Z4 175-261, T231S)
# T14 sequence: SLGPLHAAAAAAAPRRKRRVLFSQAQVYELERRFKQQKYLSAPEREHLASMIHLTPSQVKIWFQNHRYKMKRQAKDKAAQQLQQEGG
# [21] = target: T15, NKX2-6 (Homo sapiens, UniProt A6NCS4 118-204, R150C)
# T15 sequence: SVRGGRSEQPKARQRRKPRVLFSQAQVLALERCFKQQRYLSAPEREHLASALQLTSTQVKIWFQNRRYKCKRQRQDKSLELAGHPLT
# [22] = target: T16, NKX2-6 (Homo sapiens, UniProt A6NCS4 118-204)
# T16 sequence: T15 sequence with C33R
# [23] = target: T17, NKX2-4 (Homo sapiens, UniProt Q9H2Z4 175-261, R246Q)
# T17 sequence: T14 sequence with S57T, R72Q
# [24] = target: T18, NKX2-6 (Homo sapiens, UniProt A6NCS4 118-204, F151L)
# T18 sequence: T15 sequence with C33R, F34L
# [25] = target: NKX3-2 (Homo sapiens, UniProt P78367 192-278, P234S)
# [26] = target: NKX3-2 (Homo sapiens, UniProt P78367 192-278)
# [27] = target: HOXB6 (Homo sapiens, UniProt P17509 132-218, K202E)
# [28] = target: VAX1 (Homo sapiens, UniProt Q5SQQ9 86-172)
# [29] = target: VAX1 (Homo sapiens, UniProt Q5SQQ9 86-172, T142I)
# [30] = target: VAX1 (Homo sapiens, UniProt Q5SQQ9 86-172, K157R)
# [31] = target: HOXB6 (Homo sapiens, UniProt P17509 132-218)
# [32] = target: HOXA7 (Homo sapiens, UniProt P31268 116-202)
# [33] = target: HOXA7 (Homo sapiens, UniProt P31268 116-202, W177C)
# [34] = target: HOXD13 (Homo sapiens, UniProt P35453 263-343, T313R)
# [35] = target: HOXD13 (Homo sapiens, UniProt P35453 263-343)
# [36] = target: HOXD13 (Homo sapiens, UniProt P35453 263-343, T313A)
# Chain of HOXD13 (Homo sapiens, UniProt P35453 263-343, T313A) (P35453 263-343 T313A): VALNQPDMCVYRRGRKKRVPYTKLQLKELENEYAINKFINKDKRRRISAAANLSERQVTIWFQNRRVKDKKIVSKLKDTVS
# Chain of NKX2-5 (Homo sapiens, UniProt P52952 125-210) (P52952 125-210): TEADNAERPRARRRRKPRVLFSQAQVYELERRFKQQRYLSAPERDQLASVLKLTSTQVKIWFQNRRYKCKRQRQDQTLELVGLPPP
# Chain of NKX2-5 (Homo sapiens, UniProt P52952 125-210, R139K) (P52952 125-210 R139K): as the sequence (P52952 125-210) above, with R15K counted along it
# Chain of HOXA2 (Homo sapiens, UniProt O43364 129-215, Y150S) (O43364 129-215 Y150S): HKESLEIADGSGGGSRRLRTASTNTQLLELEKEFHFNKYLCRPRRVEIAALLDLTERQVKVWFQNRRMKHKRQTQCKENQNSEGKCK
# Chain of HOXA2 (Homo sapiens, UniProt O43364 129-215, R185K) (O43364 129-215 R185K): as the sequence (O43364 129-215 Y150S) above, with S22Y, R57K counted along it
# Chain of HOXA2 (Homo sapiens, UniProt O43364 129-215, R185T) (O43364 129-215 R185T): as the sequence (O43364 129-215 Y150S) above, with S22Y, R57T counted along it
# Chain of HOXA2 (Homo sapiens, UniProt O43364 129-215) (O43364 129-215): as the sequence (O43364 129-215 Y150S) above, with S22Y counted along it
# Chain of VAX1 (Homo sapiens, UniProt Q5SQQ9 86-172, T142I) (Q5SQQ9 86-172 T142I): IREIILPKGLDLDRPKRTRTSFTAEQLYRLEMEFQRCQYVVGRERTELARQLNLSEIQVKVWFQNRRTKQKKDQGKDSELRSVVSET
# Chain of HOXD13 (Homo sapiens, UniProt P35453 263-343) (P35453 263-343): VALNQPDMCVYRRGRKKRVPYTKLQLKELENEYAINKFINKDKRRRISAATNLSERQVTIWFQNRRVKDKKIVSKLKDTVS
# Chain of HOXA7 (Homo sapiens, UniProt P31268 116-202) (P31268 116-202): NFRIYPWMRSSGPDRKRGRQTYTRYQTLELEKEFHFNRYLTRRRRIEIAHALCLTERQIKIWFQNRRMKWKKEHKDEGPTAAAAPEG
# Chain of VAX1 (Homo sapiens, UniProt Q5SQQ9 86-172, K157R) (Q5SQQ9 86-172 K157R): as the sequence (Q5SQQ9 86-172 T142I) above, with I57T, K72R counted along it
# Chain of HOXD13 (Homo sapiens, UniProt P35453 263-343, T313R) (P35453 263-343 T313R): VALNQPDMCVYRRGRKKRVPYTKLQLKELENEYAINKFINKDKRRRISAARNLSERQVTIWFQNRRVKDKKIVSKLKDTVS
# Chain of VAX1 (Homo sapiens, UniProt Q5SQQ9 86-172) (Q5SQQ9 86-172): as the sequence (Q5SQQ9 86-172 T142I) above, with I57T counted along it
# Chain of NKX3-2 (Homo sapiens, UniProt P78367 192-278) (P78367 192-278): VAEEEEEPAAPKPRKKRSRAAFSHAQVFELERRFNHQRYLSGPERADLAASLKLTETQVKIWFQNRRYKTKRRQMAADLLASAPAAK
# Chain of HOXA7 (Homo sapiens, UniProt P31268 116-202, W177C) (P31268 116-202 W177C): as the sequence (P31268 116-202) above, with W62C counted along it
# Chain of HOXB6 (Homo sapiens, UniProt P17509 132-218, K202E) (P17509 132-218 K202E): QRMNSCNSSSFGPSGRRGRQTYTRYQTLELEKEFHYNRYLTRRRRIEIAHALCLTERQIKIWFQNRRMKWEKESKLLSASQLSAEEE
# Chain of HOXB6 (Homo sapiens, UniProt P17509 132-218) (P17509 132-218): as the sequence (P17509 132-218 K202E) above, with E71K counted along it
# Chain of NKX3-2 (Homo sapiens, UniProt P78367 192-278, P234S) (P78367 192-278 P234S): as the sequence (P78367 192-278) above, with P43S counted along it
sequence,measurement,setting,value
CCCTCCGG,binding signal,[1],"8.58 upbm affinity estimate (log intensity, higher = more binding, comparable within an allelic series)"
same,binding signal,[2],"9.04 upbm affinity estimate (log intensity, higher = more binding, comparable within an allelic series)"
same,binding signal,[3],"8.92 upbm affinity estimate (log intensity, higher = more binding, comparable within an allelic series)"
same,binding signal,[4],"9.12 upbm affinity estimate (log intensity, higher = more binding, comparable within an allelic series)"
same,binding signal,[5],"8.9 upbm affinity estimate (log intensity, higher = more binding, comparable within an allelic series)"
same,binding signal,[6],"9.06 upbm affinity estimate (log intensity, higher = more binding, comparable within an allelic series)"
same,binding signal,[7],"8.95 upbm affinity estimate (log intensity, higher = more binding, comparable within an allelic series)"
same,binding signal,[8],"8.91 upbm affinity estimate (log intensity, higher = more binding, comparable within an allelic series)"
same,binding signal,[9],"9.05 upbm affinity estimate (log intensity, higher = more binding, comparable within an allelic series)"
same,binding signal,[10],"7.03 upbm affinity estimate (log intensity, higher = more binding, comparable within an allelic series)"
same,binding signal,[11],"9.08 upbm affinity estimate (log intensity, higher = more binding, comparable within an allelic series)"
same,binding signal,[12],"9.09 upbm affinity estimate (log intensity, higher = more binding, comparable within an allelic series)"
same,binding signal,[13],"10.1 upbm affinity estimate (log intensity, higher = more binding, comparable within an allelic series)"
same,binding signal,[14],"9.06 upbm affinity estimate (log intensity, higher = more binding, comparable within an allelic series)"
same,binding signal,[15],"9.06 upbm affinity estimate (log intensity, higher = more binding, comparable within an allelic series)"
same,binding signal,[16],"9.01 upbm affinity estimate (log intensity, higher = more binding, comparable within an allelic series)"
same,binding signal,[17],"10.3 upbm affinity estimate (log intensity, higher = more binding, comparable within an allelic series)"
same,binding signal,[18],"6.99 upbm affinity estimate (log intensity, higher = more binding, comparable within an allelic series)"
same,binding signal,[19],"8.53 upbm affinity estimate (log intensity, higher = more binding, comparable within an allelic series)"
GACACTTA,binding signal,[1],"12.7 upbm affinity estimate (log intensity, higher = more binding, comparable within an allelic series)"
same,binding signal,[20],"12.8 upbm affinity estimate (log intensity, higher = more binding, comparable within an allelic series)"
same,binding signal,[21],"11.8 upbm affinity estimate (log intensity, higher = more binding, comparable within an allelic series)"
same,binding signal,[22],"13.6 upbm affinity estimate (log intensity, higher = more binding, comparable within an allelic series)"
same,binding signal,[23],"12.9 upbm affinity estimate (log intensity, higher = more binding, comparable within an allelic series)"
same,binding signal,[24],"11.1 upbm affinity estimate (log intensity, higher = more binding, comparable within an allelic series)"
same,binding signal,[25],"12.8 upbm affinity estimate (log intensity, higher = more binding, comparable within an allelic series)"
same,binding signal,[19],"12.6 upbm affinity estimate (log intensity, higher = more binding, comparable within an allelic series)"
same,binding signal,[26],"12.9 upbm affinity estimate (log intensity, higher = more binding, comparable within an allelic series)"
CCTACGGA,binding signal,[1],"8.68 upbm affinity estimate (log intensity, higher = more binding, comparable within an allelic series)"
same,binding signal,[27],"9.05 upbm affinity estimate (log intensity, higher = more binding, comparable within an allelic series)"
same,binding signal,[28],"7.04 upbm affinity estimate (log intensity, higher = more binding, comparable within an allelic series)"
same,binding signal,[29],"7.2 upbm affinity estimate (log intensity, higher = more binding, comparable within an allelic series)"
same,binding signal,[30],"7.03 upbm affinity estimate (log intensity, higher = more binding, comparable within an allelic series)"
same,binding signal,[19],"8.68 upbm affinity estimate (log intensity, higher = more binding, comparable within an allelic series)"
same,binding signal,[31],"8.95 upbm affinity estimate (log intensity, higher = more binding, comparable within an allelic series)"
ACCGGTCC,binding signal,[1],"8.75 upbm affinity estimate (log intensity, higher = more binding, comparable within an allelic series)"
same,binding signal,[32],"8.49 upbm affinity estimate (log intensity, higher = more binding, comparable within an allelic series)"
same,binding signal,[33],"8.3 upbm affinity estimate (log intensity, higher = more binding, comparable within an allelic series)"
same,binding signal,[19],"8.88 upbm affinity estimate (log intensity, higher = more binding, comparable within an allelic series)"
CAGCCCGG,binding signal,[1],"8.37 upbm affinity estimate (log intensity, higher = more binding, comparable within an allelic series)"
same,binding signal,[10],"7.16 upbm affinity estimate (log intensity, higher = more binding, comparable within an allelic series)"
same,binding signal,[34],"9.5 upbm affinity estimate (log intensity, higher = more binding, comparable within an allelic series)"
same,binding signal,[13],"10.1 upbm affinity estimate (log intensity, higher = more binding, comparable within an allelic series)"
same,binding signal,[35],"9.67 upbm affinity estimate (log intensity, higher = more binding, comparable within an allelic series)"
same,binding signal,[36],"9.74 upbm affinity estimate (log intensity, higher = more binding, comparable within an allelic series)"
same,binding signal,[17],"10.3 upbm affinity estimate (log intensity, higher = more binding, comparable within an allelic series)"
same,binding signal,[18],"7.06 upbm affinity estimate (log intensity, higher = more binding, comparable within an allelic series)"
same,binding signal,[19],"8.35 upbm affinity estimate (log intensity, higher = more binding, comparable within an allelic series)"
